KB-V1 cytotox – kills drug-selected multidrug resistant KB-V1 cells | AID 1347076 | 400,000 compounds, 3.4% hits | Potency, µM (top dose mostly 46.1 µM), usual class: cytotoxic | KB-V1 MDR cells viability, CellTiter-Glo, 72 h; further: nearly all actives have a fitted effect of over 60% in size
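KB-V1, DMEM (no phenol red) + 10% FBS; cpd pin-transferred, titration series; 72 h, 37 degrees C; CellTiter-Glo, luminescence. Data normalized, curve-fit.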
KB-3-1 cytotox – KB-3-1 parental cell cytotoxicity. KB-3-1 viability, CellTiter-Glo ATP luminescence, 72 h. 400,000 compounds, 1.4% hits. Potency, µM (titrated, usually from 46.1 µM), most hits filed as cytotoxic. AID 1347075; further: nearly all actives have a fitted effect of over 60% in size
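Luminescent ATP read-out (CellTiter-Glo) measures survival of drug-naive KB-3-1 cells after 72 h compound exposure at 37 °C. Titration series was screened from lowest to highest concentration, with DMSO vehicle plates as background controls.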
SW480 rerep – induces DNA re-replication in SW480 colon adenocarcinoma cells. 340,000 compounds, 1.8% hits. SW480 DNA re-replication, Hoechst DNA content imaging, 48 h. Potency, µM (titrated, usually from 46.1 µM), usual class: activators. AID 624297; further: nearly all actives have a fitted effect of over 55% in size
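Cells (250 per well) received 23 nL compound or DMSO by pin tool and were kept 48 hr at 37 C, 5% CO2. Nuclei were then stained with Hoechst for 40 min and scanned for DNA content.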
MCF10A rereplic – inducers of DNA re-replication in MCF 10A breast cells | MCF 10A DNA re-replication, Hoechst nuclear intensity, 48 h | 350,000 compounds, 2.9% hits | Potency, µM (series often up to 46.1 µM), most hits filed as activators; further: nearly all actives have a fitted effect of over 50% in size
IL1B secr inh – inhibitors of inflammasome signaling (IL-1 beta secretion). THP-1 LPS/ATP IL-1B secretion, AlphaLISA, 16 h; stronger effect = lower value. activity change, % at 57.5 µM. 360,000 compounds, 4.7% hits. AID 743279; in the data active means activity change below about -50%; inconclusive means mostly about -30% to -49%
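THP-1 cells pretreated 1 hr with compounds (up to 57.5 uM final), then stimulated with LPS (250 ng/mL final) plus ATP (1.25 mM final); secreted IL-1B measured by AlphaLISA after 16 hr, decreased signal indicating inhibition.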
Numbers stand for hits; [ ] = remark or other dose. Shown are actives, neighbours in structure and some others; about 9.9% of the full set was active somewhere. Unless noted, the call rests on the fitted dose curve; in most records, active means well fitted curve in the direction sought with a large enough effect; inconclusive means small, poorly fitted or top-dose-only effect, or another doubt; inactive means no such curve, though single readings can be large; an effect the other way counts as inactive or inconclusive.

What do the screens show for `Cc1ccc(S(=O)(=O)N(C)C)cc1NC(=O)CSc1nc2ccccc2[nH]1`?
KB-V1 cytotox: 15µM; KB-3-1 cytotox: inactive; SW480 rerep: inactive; MCF10A rereplic: inconclusive; IL1B secr inh: inactive

Results for COc1ccc(C(CNC(=O)COc2c(C)cc(C)cc2C)N2CCOCC2)cc1 (stereo unspecified) ?
KB-V1 cytotox: inactive; KB-3-1 cytotox: inactive; SW480 rerep: inactive; MCF10A rereplic: inactive; IL1B secr inh: inactive

What do the screens show for `N#CC(C(=O)NC1CC1)c1nc2ccccc2nc1N1CCCC1` (stereo unspecified)?
KB-V1 cytotox: inactive; KB-3-1 cytotox: inactive; SW480 rerep: inactive; MCF10A rereplic: inactive; IL1B secr inh: inactive

What do the screens show for `C=CCOc1ccc(CNc2ccc3[nH]c(=O)[nH]c3c2)cc1`?
KB-V1 cytotox: inactive; KB-3-1 cytotox: inactive; SW480 rerep: inactive; MCF10A rereplic: inactive; IL1B secr inh: inactive

Results for Cc1ccc(/C=N/NC(=O)c2cc(C)oc2C)cc1 ?
KB-V1 cytotox: inconclusive; KB-3-1 cytotox: inconclusive; SW480 rerep: 4.61µM; MCF10A rereplic: inconclusive; IL1B secr inh: inactive

What do the screens show for `O=C1C=C(c2ccc(O)cc2)C[C@@H](c2ccc(Cl)cc2)C1`?
KB-V1 cytotox: inactive; KB-3-1 cytotox: inactive; SW480 rerep: inactive[9.22 µM]; MCF10A rereplic: inconclusive; IL1B secr inh: -75

What do the screens show for `CC(C)c1ccc(C(C)NCCS(=O)(=O)c2ccc(Br)cc2)cc1` (stereo unspecified)?
KB-V1 cytotox: inactive; KB-3-1 cytotox: inactive; SW480 rerep: inconclusive; MCF10A rereplic: inconclusive; IL1B secr inh: -99

What do the screens show for `CC(C)C(=O)N1CCN(c2ccccc2NC(=O)c2ccc([N+](=O)[O-])o2)CC1`?
KB-V1 cytotox: inconclusive; KB-3-1 cytotox: inactive; SW480 rerep: inconclusive; MCF10A rereplic: inactive; IL1B secr inh: inactive

How did COc1ccc(N(CC(=O)N2CCc3ccccc32)S(=O)(=O)c2c(C)nn(C)c2C)cc1 do in these assays?
KB-V1 cytotox: inactive; KB-3-1 cytotox: inactive; SW480 rerep: inactive; MCF10A rereplic: inactive; IL1B secr inh: inactive

How did Cc1nc(SCC(=O)N2CCN(c3ccccc3)CC2)n[nH]1 do in these assays?
KB-V1 cytotox: inactive; KB-3-1 cytotox: inactive; SW480 rerep: inactive; MCF10A rereplic: inactive; IL1B secr inh: inactive

Results for O=c1c2ccccc2oc2cc(-c3ccc4[nH]ccc4c3)ccc12 ?
KB-V1 cytotox: inactive; KB-3-1 cytotox: inconclusive; SW480 rerep: 4.1µM; MCF10A rereplic: inconclusive; IL1B secr inh: inactive

What do the screens show for `Cc1c(C(=O)OCC(=O)N(C)CC(=O)Nc2ccc(F)cc2)oc2ccccc12`?
KB-V1 cytotox: inactive; KB-3-1 cytotox: inactive; SW480 rerep: inactive; MCF10A rereplic: inactive; IL1B secr inh: inactive

Results for CC1=C(C(=O)OC2CCCCC2)C(c2ccc(N(C)C)cc2)NC(=O)N1 (stereo unspecified) ?
KB-V1 cytotox: inactive; KB-3-1 cytotox: inactive; SW480 rerep: inactive; MCF10A rereplic: inactive; IL1B secr inh: inconclusive

What do the screens show for `Cc1cc2nc(/N=C(\N)NC(=O)C(C)C)nc(C)c2cc1C`?
KB-V1 cytotox: inactive; KB-3-1 cytotox: 14.6µM; SW480 rerep: inactive; MCF10A rereplic: inactive; IL1B secr inh: -93.5

Results for O=C(O)c1cccc(NC(=O)c2cccc(S(=O)(=O)N3CCc4ccccc43)c2)c1 ?
KB-V1 cytotox: inactive; KB-3-1 cytotox: inactive; SW480 rerep: inactive; MCF10A rereplic: inactive; IL1B secr inh: inactive

How did CCOc1ccccc1OCC(=O)Nc1ccc(N2CCCCC2)cc1 do in these assays?
KB-V1 cytotox: inconclusive; KB-3-1 cytotox: inactive; SW480 rerep: inactive; MCF10A rereplic: inactive; IL1B secr inh: -79

How did CCCc1c(-c2cccc(Br)c2)ncn1Cc1ccccc1OC do in these assays?
KB-V1 cytotox: 18µM; KB-3-1 cytotox: inconclusive; IL1B secr inh: inactive

Results for COc1ccc(/C=N/NC(=O)c2[nH]c3ccc(Br)cc3c2-c2ccccc2)c(C(=O)O)c1OC ?
KB-V1 cytotox: inactive; KB-3-1 cytotox: inactive; SW480 rerep: inactive; MCF10A rereplic: inactive; IL1B secr inh: inactive

Results for O=[N+]([O-])c1ccc(N2CCCC2)cc1NC1CC1 ?
KB-V1 cytotox: 21µM; KB-3-1 cytotox: inactive; SW480 rerep: inactive; MCF10A rereplic: inconclusive; IL1B secr inh: inactive

Results for O=C(COC(=O)c1cccs1)NCCN1C(=O)CSC1=O ?
KB-V1 cytotox: inactive; KB-3-1 cytotox: inactive; SW480 rerep: inactive; MCF10A rereplic: inactive; IL1B secr inh: inactive

How did O=C(O)CSc1nnc(-c2ccc(Cl)cc2Cl)n1-c1ccccc1 do in these assays?
KB-V1 cytotox: inconclusive; KB-3-1 cytotox: inactive; SW480 rerep: inconclusive; MCF10A rereplic: inconclusive; IL1B secr inh: inactive

How did Cn1nc(-c2ccccc2)cc1NC(=O)Nc1ccc(C(C)(C)C)cc1 do in these assays?
KB-V1 cytotox: inactive; KB-3-1 cytotox: inactive; SW480 rerep: inactive; MCF10A rereplic: inactive; IL1B secr inh: -54.4

What do the screens show for `CN(C(=O)CSCC(=O)O)C1CCCCC1`?
KB-V1 cytotox: inactive; KB-3-1 cytotox: inactive; SW480 rerep: inactive; MCF10A rereplic: inactive; IL1B secr inh: inactive

What do the screens show for `NC(=O)c1sc2nc3c(c(-c4ccco4)c2c1N)CCCC3`?
KB-V1 cytotox: inconclusive; KB-3-1 cytotox: inactive; SW480 rerep: inactive; MCF10A rereplic: inactive; IL1B secr inh: inactive

Results for CN1CCN(CC(=O)Nc2c(C#N)cnn2-c2ccccc2)CC1 ?
KB-V1 cytotox: inconclusive; KB-3-1 cytotox: inactive; SW480 rerep: inactive; MCF10A rereplic: inactive; IL1B secr inh: inactive

How did COc1cc(C(=O)Oc2c(CN3CCOCC3)cc(Cl)c3cccnc23)cc(OC)c1OC do in these assays?
KB-V1 cytotox: inconclusive; KB-3-1 cytotox: inconclusive; SW480 rerep: inconclusive; MCF10A rereplic: inconclusive; IL1B secr inh: inactive

Results for CC(C)OC(=O)c1c(NC(=O)c2ccco2)sc2c1CCCCC2 ?
KB-V1 cytotox: inactive; KB-3-1 cytotox: inactive; SW480 rerep: inactive; MCF10A rereplic: 16µM; IL1B secr inh: inactive

What do the screens show for `Cn1c(C(=O)N2CCN(c3ccccc3)CC2)cc2cc(Cl)ccc21`?
KB-V1 cytotox: inactive; KB-3-1 cytotox: inactive; SW480 rerep: inactive; MCF10A rereplic: inactive; IL1B secr inh: inactive

Results for CC12CCC(=O)N1C(C(=O)NCCN1C(=O)S/C(=C\c3ccc(F)cc3)C1=O)CS2 (stereo unspecified) ?
KB-V1 cytotox: inactive; KB-3-1 cytotox: inactive; SW480 rerep: inactive; MCF10A rereplic: inactive; IL1B secr inh: -62.6

How did O=C(NCC1CCCN(Cc2ccc3nonc3c2)C1)c1cccc(C(F)(F)F)c1 (stereo unspecified) do in these assays?
KB-V1 cytotox: inactive; KB-3-1 cytotox: inactive; SW480 rerep: inactive; MCF10A rereplic: inactive; IL1B secr inh: -59

How did O=C(C1=C[C@@H](c2ccc(C(F)(F)F)cc2)C[C@@H](OCc2ccc(CO)cc2)O1)N1CCN(Cc2ccccc2)CC1 do in these assays?
KB-V1 cytotox: inconclusive; KB-3-1 cytotox: inconclusive; SW480 rerep: inactive; MCF10A rereplic: inconclusive; IL1B secr inh: -60

How did N#Cc1nc(-c2ccc(OCc3ccc(Cl)cc3)cc2)oc1NCc1cccnc1 do in these assays?
KB-V1 cytotox: inactive; KB-3-1 cytotox: inactive; SW480 rerep: inactive; MCF10A rereplic: 11µM; IL1B secr inh: inactive

Screens as filed in PubChem.
